Laboratory results taken from PubChem BioAssay (EPA / NIEHS).
Calls of active or inactive are those of the source. Rule for the calls: active = hit-call score of the fitted dose curve at least 0.9, where 1 is the maximum; inactive = score below 0.9.

Columns and labels:
[1] = read-out: Urokinase-type plasminogen activator receptor (uPAR), PLAUR (gene 5329); test: BSK_4H_uPAR: BioMAP Diversity Plus: 4H Assay for Urokinase-type plasminogen activator receptor (uPAR) Biomarker Activity (AID 2283030); details: primary human endothelial cells (HUVEC); actives raise or lower the signal
How it was run: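 uPAR level read by ELISA on HUVEC cultures (BioMAP 4H) 24 h post-dosing, analyzed for gain or loss relative to DMSO. Parallel SRB staining assessed overt cytotoxicity.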

[2] = read-out: Vascular endothelial growth factor receptor 2 (Homo sapiens) (UniProt P35968); test: BSK_4H_VEGFRII: BioMAP Diversity Plus: 4H Assay for Vascular endothelial growth factor receptor 2 (VEGFR2) Biomarker Activity (AID 2283031); details: primary human endothelial cells (HUVEC); actives raise or lower the signal;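 for AC50: cell-surface VEGFR2 protein level quantified by ELISA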
How it was run: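 Measured by ELISA after 24 h of compound treatment: VEGFR2 on primary human umbilical vein endothelial cells, fitted in both directions relative to DMSO. Parallel cultures received SRB staining (560 nm) for overt cytotoxicity.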

[3] = read-out: Human Leukocyte Antigen - DR isotype (HLADR), HLA-DRA (gene 3122); test: BSK_BE3C_HLADR: BioMAP Diversity Plus: BE3C Assay for Human Leukocyte Antigen - DR isotype (HLADR) Biomarker Activity (AID 2283032); details: primary human bronchial epithelial cells; actives raise or lower the signal
How it was run: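 Cell-surface HLA-DR ELISA readout at 24 h after dosing in the BE3C primary human lung bronchial epithelial system; gain or loss of signal against DMSO, with parallel sulforhodamine B staining of total protein for overt cytotoxicity.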

[4] = read-out: Vascular cell adhesion molecule 1 (VCAM1), VCAM1 (gene 7412); test: BSK_4H_VCAM1: BioMAP Diversity Plus: 4H Assay for Vascular cell adhesion molecule 1 (VCAM1) Biomarker Activity (AID 2283033); details: primary human endothelial cells (HUVEC); actives raise or lower the signal
How it was run: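 VCAM-1 ELISA read 24 h after chemical dosing of HUVEC in the BioMAP 4H system, with gain or loss of signal fitted relative to DMSO. Parallel SRB staining (560 nm) checked overt cytotoxicity.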

[5] = read-out: Interferon-gamma inducible Protein 10 (IP10), CXCL10 (gene 3627); test: BSK_BE3C_IP10: BioMAP Diversity Plus: BE3C Assay for Interferon-gamma inducible Protein 10 (IP10) Biomarker Activity (AID 2283034); details: primary human bronchial epithelial cells; actives raise or lower the signal
How it was run: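 IP-10 quantified by ELISA in human primary bronchial epithelial cell cultures at 24 hours post-dosing. Gain or loss of signal fitted relative to DMSO; parallel SRB staining assessed overt cytotoxicity.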

[6] = read-out: Monokine induced gamma interferon (MIG), CXCL9 (gene 4283); test: BSK_BE3C_MIG: BioMAP Diversity Plus: BE3C Assay for Monokine induced gamma interferon (MIG) Biomarker Activity (AID 2283035); details: primary human bronchial epithelial cells; actives raise or lower the signal;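 note: MIG protein measured by ELISA in BE3C cultures after 24 h of dosing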
How it was run: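 hu bronchial epithelial 1° cells, 24 h cpd; MIG by ELISA; bidirectional fit, DMSO = baseline.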

[7] = read-out: Plasminogen activator inhibitor-1 (PAI1), SERPINE1 (gene 5054); test: BSK_BE3C_PAI1: BioMAP Diversity Plus: BE3C Assay for Plasminogen activator inhibitor-1 (PAI1) Biomarker Activity (AID 2283037); details: primary human bronchial epithelial cells; actives raise or lower the signal
How it was run: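 PAI-1 was measured by ELISA in human primary bronchial epithelial cultures 24 h after chemical dosing, with cytotoxicity checked by SRB total-protein staining in parallel cultures. Activity was fitted in both directions relative to DMSO.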

[8] = read-out: urokinase plasminogen activator (uPA), PLAU (gene 5328); test: BSK_BE3C_uPA: BioMAP Diversity Plus: BE3C Assay for urokinase plasminogen activator (uPA) Biomarker Activity (AID 2283038); details: primary human bronchial epithelial cells; actives raise or lower the signal
How it was run: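 ELISA for uPA on human primary bronchial epithelial cultures 24 h post-treatment, gain or loss against DMSO. Parallel SRB staining (0.1% after 10% TCA fixation, 560 nm) assessed overt cytotoxicity.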

[9] = read-out: Urokinase-type plasminogen activator receptor (uPAR), PLAUR (gene 5329); test: BSK_BE3C_uPAR: BioMAP Diversity Plus: BE3C Assay for Urokinase-type plasminogen activator receptor (uPAR) Biomarker Activity (AID 2283039); details: primary human bronchial epithelial cells; actives raise or lower the signal
How it was run: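 uPAR levels were measured by ELISA after 24 h compound treatment of primary human bronchial epithelial cells, fitted in both directions relative to DMSO. Parallel SRB staining served as the cytotoxicity read-out.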

[10] = read-out: Transforming growth factor beta 1 (TGFb1), TGFB1 (gene 7040); test: BSK_BE3C_TGFb1: BioMAP Diversity Plus: BE3C Assay for Transforming growth factor beta 1 (TGFb1) Biomarker Activity (AID 2283036); details: primary human bronchial epithelial cells; actives raise or lower the signal
How it was run: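 ELISA readout of TGF-b1 from human lung bronchial epithelial primary cells, taken 24 h post-treatment. Gain or loss of signal fitted relative to DMSO baseline, with parallel SRB staining for overt cytotoxicity.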

Measured: AC50

FC(F)=C(F)C(F)(F)C(F)(F)C(F)(F)C(F)(F)C(F)(F)C(F)(F)F
not listed: [10]
inactive: all other assays above

NCC(F)(F)C(F)(F)C(F)(F)C(F)(F)F
not listed: [10]
inactive: all other assays above

CCCCCCCCCCCCCCO
active: [1] 32.6 µM | [2] 32.6 µM | [4] 34.2 µM
not listed: [6]
inactive: all other assays above

CCCCCCCCCCCCCCCCOS(=O)(=O)O
active: [3] 15.1 µM | [5] 10.5 µM | [10] 16 µM | [7] 15.1 µM | [8] 15.7 µM | [9] 16.1 µM
inactive: [1] | [2] | [4] | [6]

NC(N)=O
inactive: all assays above

CCc1ccc(O)c(C(C)(C)C)c1
active: [1] 36.7 µM | [4] 31.1 µM
not listed: [6]
inactive: all other assays above

Cc1ccc(S(=O)(=O)NC(=O)NN2CCCCCC2)cc1
not listed: [6]
inactive: all other assays above

c1ccc(C(O[C@@H]2CCCN(CCc3ccc4c(c3)OCO4)C2)c2ccccc2)cc1
active: [1] 15.5 µM | [3] 20 µM | [4] 26.9 µM
inactive: all other assays above

Cc1cccc(O)c1C
not listed: [6]
inactive: all other assays above

CCOc1ccc2[nH]cc(C(=O)NCc3ccccc3)c(=O)c2n1
not listed: [6]
inactive: all other assays above

OCCNCCO
inactive: all assays above

O=c1[nH]cnc2c1ncn2[C@H]1CC[C@@H](CO)O1
not listed: [7]
inactive: all other assays above

C[C@@H](Oc1ccc(CNC(=O)c2cccnc2Oc2ccc3c(c2)OCO3)c(F)c1)C(=O)O
not listed: [7]
inactive: all other assays above

CC(C)C(=O)Nc1ccc([N+](=O)[O-])c(C(F)(F)F)c1
not listed: [7]
inactive: all other assays above

CCCCCCOC(=O)CC(CC(=O)OCCCCCC)(OC(=O)CCC)C(=O)OCCCCCC
not listed: [7]
inactive: all other assays above

S=P(N1CC1)(N1CC1)N1CC1
inactive: all assays above

CCCCCCCC1CCC(=O)O1 (stereo not drawn)
not listed: [7]
inactive: all other assays above

CCCCCCCCN(C)C
inactive: all assays above

CCCCCCCCCC
not listed: [7]
inactive: all other assays above

OC[C@H]1O[C@@H]2O[C@H]3[C@H](O)[C@@H](O)[C@@H](O[C@H]4[C@H](O)[C@@H](O)[C@@H](O[C@H]5[C@H](O)[C@@H](O)[C@@H](O[C@H]6[C@H](O)[C@@H](O)[C@@H](O[C@H]7[C@H](O)[C@@H](O)[C@@H](O[C@H]1[C@H](O)[C@H]2O)O[C@@H]7CO)O[C@@H]6CO)O[C@@H]5CO)O[C@@H]4CO)O[C@@H]3CO
not listed: [6]
inactive: all other assays above

CC(C)CCCCCCOC(=O)C1CCCCC1C(=O)OCCCCCCC(C)C (stereo not drawn)
not listed: [6]
inactive: all other assays above

CCCCN1C(=O)[C@@H]([C@H](O)C2CCCCC2)NC(=O)C12CCN(Cc1ccc(Oc3ccc(C(=O)O)cc3)cc1)CC2
active: [1] 20 µM
not listed: [6]
inactive: all other assays above

Cn1cc[nH]c1=S
inactive: all assays above

FC(F)(F)C(F)(F)C(F)(F)C(F)(F)C(F)(F)C(F)(F)I
not listed: [7] | [10]
inactive: all other assays above

CCn1nc(C)c2c1C(=O)NCC(c1ccc(O)cc1)=N2
not listed: [6]
inactive: all other assays above

OCc1ccccc1
inactive: all assays above

O=S(=O)(O)c1ccc(N=Nc2c(O)ccc3cc(S(=O)(=O)O)ccc23)cc1
not listed: [6]
inactive: all other assays above

Cc1ncc([C@@H](CCCCCCc2ccc3c(n2)NCCC3)CC(=O)O)cn1
active: [1] 3.97 µM
not listed: [6] | [7]
inactive: all other assays above

c1ccc2ncccc2c1
not listed: [6] | [7]
inactive: all other assays above

OCC(CO)(CO)CO
not listed: [1]
inactive: all other assays above

O=C(Cl)C(F)(F)C(F)(F)C(F)(F)C(=O)Cl
not listed: [6] | [7] | [10]
inactive: all other assays above

COS(C)(=O)=O
not listed: [6]
inactive: all other assays above

CCCOc1ccc(S(=O)(=O)N2CCN(CC)CC2)cc1-c1nc2c(CC)n(Cc3ccccn3)nc2c(=O)[nH]1
not listed: [1]
inactive: all other assays above

OCc1c[nH]c2ccccc12
active: [3] 3.97 µM | [5] 5.95 µM | [7] 0.0716 µM
not listed: [6]
inactive: all other assays above

NC(=O)N1c2ccccc2C=Cc2ccccc21
not listed: [5]
inactive: all other assays above

CC(=O)c1ccccc1
not listed: [6] | [7]
inactive: all other assays above

O=C(O)c1ccc2c(c1)nc(C(=O)NC1CCN(C3CC3)CC1)n2Cc1cc(-c2ccc(Cl)s2)on1
active: [1] 0.0541 µM
not listed: [6] | [7]
inactive: all other assays above

O=C1CN(N=Cc2ccc([N+](=O)[O-])o2)C(=O)N1
not listed: [6]
inactive: all other assays above

CCCCOC(=O)c1ccccc1
not listed: [6] | [7]
inactive: all other assays above

O=S1(=O)CCCO1
not listed: [1]
inactive: all other assays above

CC1(C)C(=O)N(Cl)C(=O)N1Cl
not listed: [1]
inactive: all other assays above

O=C(O)[C@H](O)[C@@H](O)C(=O)O
not listed: [1]
inactive: all other assays above

CNC(C)=O
not listed: [6]
inactive: all other assays above

NNC(=O)c1ccncc1
not listed: [6] | [7]
inactive: all other assays above

CCCCCOC(C)=O
not listed: [1]
inactive: all other assays above

OC(Cn1cncn1)(Cn1cncn1)c1ccc(F)cc1F
not listed: [1]
inactive: all other assays above
